Test results: PubChem BioAssay (NCATS)
Inconclusive results are not listed. Calls of active or inactive are those of the source. Calls come from the whole dose curve; as a rule, active = well fitted curve in the direction sought with a large enough effect; inconclusive = small, poorly fitted or top-dose-only effect, or another doubt; inactive = no such curve, though single readings can be large; an effect the other way counts as inactive or inconclusive.

What was measured:
[1] = qHTS of pediatric cancer cell lines to identify multiple opportunities for drug repurposing: Primary screen for control Hh wild type fibroblast cells (AID 1347106); details: Hh wild-type fibroblast viability, CellTiter-Glo luminescence, 48 h; series mostly up to 46 µM; note: nearly all actives have a fitted effect of over 55% in size
Procedure, shortened: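 Cells (500-1,000/well) in growth media were settled 5 h at 37 degrees C, then given compounds for 48 h. Viability was read as CellTiter-Glo luminescence. Primary runs used MIPE at 11 points (0.78 nM-46 µM) and NPC at 8 points (0.59 nM-46 µM); follow-ups used 11 points.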

[2] = qHTS of pediatric cancer cell lines to identify multiple opportunities for drug repurposing: Primary screen for MG 63 (6-TG R) cells (AID 1347105); details: MG 63 (6-TG R) viability, CellTiter-Glo, 48 h; series mostly up to 46 µM; note: nearly all actives have a fitted effect of over 50% in size
Procedure, shortened: (§1)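 Cells plated at 500-1,000/well in growth medium, compounds added after 5 h. MIPE tested at 11 points (from 0.78 nM), NPC at 8 points (from 0.59 nM). CellTiter-Glo luminescence after 48 h; concentration-response curves from primary screen.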

[3] = qHTS of pediatric cancer cell lines to identify multiple opportunities for drug repurposing: Primary screen for Rh30 cells (AID 1347107); details: Rh30 rhabdomyosarcoma viability, CellTiter-Glo luminescence, 48 h; series mostly up to 46 µM; note: nearly all actives have a fitted effect of over 75% in size
Procedure, shortened: (§2)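 Cells (500-1,000/well) rested 5 h, then received compounds for 48 h; metabolically active cells were measured by CellTiter-Glo luminescence. Final concentrations spanned up to 46 µM (MIPE, 11-point) or 0.59 nM-46 µM (NPC, 8-point) in primary screens, 11-point in follow-ups.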

[4] = qHTS of pediatric cancer cell lines to identify multiple opportunities for drug repurposing: Confirmatory screen for BT-12 cells (AID 1347112); details: BT-12 rhabdoid tumor cells, viability; series mostly up to 45.9 µM; note: nearly all actives have a fitted effect of over 55% in size
Procedure, shortened: as §2

[5] = qHTS of pediatric cancer cell lines to identify multiple opportunities for drug repurposing: Confirmatory screen for LAN-5 cells (AID 1347113); details: LAN-5 neuroblastoma cell viability; series mostly up to 45.9 µM; note: nearly all actives have a fitted effect of over 65% in size
Procedure, shortened: as §2

[6] = qHTS of pediatric cancer cell lines to identify multiple opportunities for drug repurposing: Confirmatory screen for DAOY cells (AID 1347114); details: DAOY medulloblastoma cells viability, cytotoxicity qHTS; series mostly up to 45.9 µM; note: nearly all actives have a fitted effect of over 65% in size
Procedure, shortened: (§3)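 Viability measured as metabolically active cells via CellTiter-Glo luminescence following 48 hours of compound exposure, 11-point dilutions in confirmatory testing. 500-1,000 cells/well plated 5 hours before dosing; controls were DMSO and 2.3 µM bortezomib.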

[7] = qHTS of pediatric cancer cell lines to identify multiple opportunities for drug repurposing: Confirmatory screen for NB-EBc1 cells (AID 1347115); details: NB-EBc1 neuroblastoma cells, viability (cytotoxicity); series mostly up to 45.9 µM;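 note: cells exposed to compound for 48 h before the viability read; nearly all actives have a fitted effect of over 45% in size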
Procedure, shortened: as §2

[8] = qHTS of pediatric cancer cell lines to identify multiple opportunities for drug repurposing: Confirmatory screen for SJ-GBM2 cells (AID 1347116); details: SJ-GBM2 glioblastoma cells, viability; series mostly up to 45.9 µM; note: nearly all actives have a fitted effect of over 60% in size
Procedure, shortened: as §3

[9] = qHTS of pediatric cancer cell lines to identify multiple opportunities for drug repurposing: Primary screen for Rh41 cells (AID 1347108); details: Rh41 rhabdomyosarcoma viability, CellTiter-Glo luminescence, 48 h; series mostly up to 46 µM; note: nearly all actives have a fitted effect of over 70% in size
Procedure, shortened: as §1

[10] = qHTS of pediatric cancer cell lines to identify multiple opportunities for drug repurposing: Confirmatory screen for A673 cells (AID 1347110); details: A673 Ewing sarcoma cell viability; series mostly up to 45.9 µM;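 note: cells exposed to compound for 48 h before the viability read; nearly all actives have a fitted effect of over 65% in size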
Procedure, shortened: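 qHTS titration format: primary MIPE 0.78 nM-46 µM (11 pts), NPC 0.59 nM-46 µM; confirmation 11 pts. 48 h, CTG luminescence.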

Measured: Potency
Potency is the fitted concentration of half-maximal effect.

O=c1[nH]c2ccccc2n1C1CCN(Cc2ccc(-c3[nH]c4cc5ncnc5cc4nc3-c3ccccc3)cc2)CC1
inactive: [1]

COc1nn(CSP(=S)(OC)OC)c(=O)s1
inactive: [1]

CC(C)N[C@@H]1CCn2c(=O)[nH]c3cccc(c32)[C@@H]1O
active: [1] 11800 nM | [3] 1480 nM
inactive: [2] | [4] | [5] | [6] | [7] | [8]

CC[C@@]1(O)C(=O)OCc2c1cc1n(c2=O)Cc2cc3ccccc3nc2-1
active: [2] 59 nM | [9] 209 nM | [10] 46.5 nM | [4] 827 nM | [5] 58.5 nM | [6] 4650 nM | [7] 65.7 nM | [8] 104 nM

C[C@]12Cc3cn[nH]c3C[C@@H]1CC[C@@H]1[C@H]2CC[C@@]2(C)[C@H]1CC[C@]2(C)O
inactive: [2] | [1] | [9] | [10] | [7] | [8]

N=c1c2c(-c3ccccc3)c(-c3ccccc3)n(Cc3ccccc3)c2ncn1C1CCC(O)CC1 (stereo unspecified)
inactive: [1]

Cc1c(C(=O)c2cccc3ccccc23)c2cccc3c2n1[C@H](CN1CCOCC1)CO3
active: [2] 23500 nM | [9] 20900 nM

CC(C)(O)C=CC(=O)[C@](C)(O)[C@H]1[C@H](O)C[C@]2(C)[C@@H]3CC=C4[C@@H](C=C(O)C(=O)C4(C)C)[C@]3(C)C(=O)C[C@@]12C
active: [2] 29.6 nM | [3] 8330 nM | [9] 469 nM | [10] 5220 nM | [4] 1310 nM | [5] 58.5 nM | [6] 165 nM | [7] 3290 nM | [8] 1650 nM
